Experimental data: PubChem BioAssay AID652017 (The Scripps Research Institute Molecular Screening Center, 2013)
Among all 370,000 compounds or so, about 3,800 (1%) were called active. What follows is part of a selection rich in actives, with near analogues and random picks from the rest. Values without a mark were called inactive. Cut-off read from the data, not from the text of the source: active = activation above about 7.8%; inactive = the rest.

Experiment: SMARCA2 (BRM) function activators, primary screen, cell-based, luminescence, high throughput (AID 652017);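 note: 0% = vehicle wells and 100% = reference activator wells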
Details: MG213 cells, MMTV-luciferase reporter, dexamethasone, overnight; at 9.1 µM; hits give high values

| SMILES | activation |
| --- | --- |
| C[C@]1(C(=O)NCCc2c[nH]c3ccccc23)C=C[C@@H](Cc2ccccc2)N1C(=O)c1ccccc1 | 1.41% |
| Cc1nn(C(C)(C)C)c(OC(=O)CC(C)C)c1S(=O)(=O)c1ccccc1 | -0.75% |
| Cc1ccccc1CS(=O)(=O)Cc1ccc(C(=O)Nc2ccc(Cl)cc2)o1 | -8.47% |
| O=C(Cc1ccc([N+](=O)[O-])cc1)NCCc1ccc2c(c1)OCO2 | 4.55% |
| Cc1ccc(NC(=O)CN2CCC3(O)CCCCC3C2c2ccc3c(c2)OCO3)c(C)c1 (stereo not drawn) | 0.08% |
| COc1ccc(-c2cc(-c3nnc(SCC(=O)Nc4cccc5ccccc45)n3N)[nH]n2)cc1 | -3.63% |
| Fc1ccc(CNc2nc3ccccc3n3nnnc23)cc1 | 10.3% (active) |
| CC(NCc1ccco1)C(=O)N1CCCCC1 (stereo not drawn) | -2.78% |
| OC(CCl)CCl | -4.79% |
| O=C(O)c1ccc(COc2c(F)c(F)cc(F)c2F)o1 | 8.75% (active) |
| COc1ccccc1N(CC(=O)Nc1ccc(C(F)(F)F)cc1)S(C)(=O)=O | -1.17% |
| O=C(Cn1[nH]c(=O)c2ccccc2c1=O)Nc1cccc(-c2nnc3n2CCCCC3)c1 | -0.49% |
| Cc1noc(C)c1S(=O)(=O)N(C)C[C@H]1Oc2c(NC(=O)Nc3ccc4c(c3)OCO4)cccc2C(=O)N([C@H](C)CO)C[C@@H]1C | 8.33% (active) |
| Cc1cccc(CSc2ccc(-c3cccs3)nn2)c1 | 9.78% (active) |
| O=S1(=O)c2ccc(Br)cc2OC[C@H](Cc2ccccc2)N1Cc1cn(Cc2ccccc2)nn1 | -4.73% |
| Cc1ccc(-c2nc3ccc(Br)cn3c2Cc2ccccc2C(F)(F)F)cc1 | 8.44% (active) |
| COC(=O)C[C@@H]1CC[C@@H]2[C@@H](COc3ccc(NC(=O)Nc4ccc(F)c(F)c4)cc3C(=O)N2C)O1 | -2.75% |
| COc1ccc(CSc2nnc(SCC(=O)Nc3ccccc3C(F)(F)F)s2)cc1 | -1.77% |
| O=C(O)c1ccc(NC(=O)c2ccc(COc3ccc(Cl)cc3)o2)cc1 | -1.89% |
| C=CCN1[C@@H](Cc2ccccc2)COc2cccc(N3CCSCC3)c2S1(=O)=O | -1.33% |
| CCC(C)[C@@H](C(=O)OC)N(CCc1cn(Cc2ccccc2)nn1)S(=O)(=O)c1ccccc1Br (stereo partly drawn) | -5.37% |
| CCCCOCCCNC(=O)C[C@H]1C[C@@]2(C(=O)OC)C(=C[C@H](COCc3ccccc3)O[C@@H]2C)N(Cc2cccc3ccccc23)C1=O | -2.77% |

| SMILES | activation |
| --- | --- |
| CN(C)CCNC(=O)c1ccc(Cl)c2cc3ccccc3nc12 | 56.5% (active) |
| Cc1ccccc1NC(=O)Cn1nnc(-c2ccccc2F)n1 | 1.3% |
| CN(C)[C@H]1CCN(c2cccc3c2S(=O)(=O)N2CC[C@H](C2)O3)C1 | 0.57% |
| CCCn1nc(C(=O)Nc2ccc3nc(C)sc3c2)c2ccccc2c1=O | 11.4% (active) |
| CCCCNC(=O)C[C@H]1C(=O)N(Cc2ccc(OC)cc2)C2=CCCC[C@@]21C(=O)OCC | -1.43% |
| CCCCn1nc(C(=O)Nc2cccc(C(=O)NC3CC3)c2)c2ccccc2c1=O | 1.35% |
| CCOC(=O)[C@]12CCCCC/C=C\1N(Cc1ccc(OC)cc1)C(=O)[C@H]2CC(=O)NCc1ccc(C)o1 | -0.44% |
| CC(C)(C)n1nc(C2CC2)c(Br)c1NC(=O)c1ccccc1F | -3.81% |
| COc1ccccc1C(=O)N1CCNC(=O)C1CC(=O)Nc1ccc(Cl)cc1 (stereo not drawn) | -0.22% |
| C/C(=N\c1nc2ccccc2n1C)c1cc(Cl)ccc1O | 0.8% |
| COc1ccccc1C1=Nc2cccc3cccc(c23)N1 | 8.11% (active) |
| O=C1C2CCCN2C(=O)N1CCCCN1CCN(c2cccc(C(F)(F)F)c2)CC1 (stereo not drawn) | 2.48% |
| Cc1ccc(CN(N=Nc2nonc2N)c2nonc2N)c(C)c1 | -3.9% |
| Cc1cc(=O)[nH]c(SCC(=O)Nc2ccc(Cl)cc2C)n1 | -2.94% |
| COc1ncnc2c1ncn2CCCNCCN1CCOCC1 | -1.94% |
| O=C(Nc1ccc2nc3n(c(=O)c2c1)CCCC3)c1ccc(Cl)nc1 | -1.5% |
| COc1cccc(CNC(=O)[C@H]2CCCN2C(=O)[C@H]2CCCN2C(=O)c2ccc(F)cc2)c1 | -5.59% |
| Cc1ccc(-n2c(SCC(=O)Nc3ccc(S(=O)(=O)Nc4nccs4)cc3)nnc2-c2ccccn2)cc1 | -6.25% |
| CCCCNC(=O)C1CCC(CNS(=O)(=O)c2ccc(NC(C)=O)cc2)CC1 (stereo not drawn) | 12.9% (active) |
| C=CCN1C(=O)[C@@H](CC(=O)NCCCOCCCC)[C@]2(C(=O)OCC)CCCCC/C=C/12 | -1.57% |
| CN(CCO)c1cccc2c1S(=O)(=O)N(Cc1cn(Cc3ccc(C(F)(F)F)cc3)nn1)Cc1ccccc1O2 | 3.38% |
